Measured values published in PubChem BioAssay (NCATS).
Inconclusive results are not listed. Where a call stands in place of a potency, no number is given. Calls of active or inactive are those of the source. Calls come from the whole dose curve; as a rule, active = well fitted inhibition curve with a large enough effect; inconclusive = small, poorly fitted or top-dose-only effect; inactive = flat fitted curve, though single readings scatter.

How the values were obtained:
Assay in all cases: qHTS profiling for inhibitors of Plasmodium falciparum proliferation (AID 504749); note: nearly all actives have a fitted effect of over 60% in size
Settings in all cases: P. falciparum in erythrocytes, SYBR Green DNA, 72 h; series mostly up to 28.7 µM
DFO2036 = tested on: DFO2036
In short: (§1)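 Infected RBCs, 0.3% parasitemia/2.5% Hct final; cpd 72 h, 37 C, 5% CO2; lysis buffer with saponin/triton/SYBR Green I, o/n RT dark; FI 485/535; norm. to artemisinin (0.29 uM) and DMSO.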

DIV14 = tested on: DIV14
In short: as §1

DIV17 = tested on: DIV17
In short: as §1

DIV30 = tested on: DIV30
In short: as §1

Dd2 = tested on: Dd2
In short: as §1

ECU = tested on: ECU
In short: as §1

FAB9 = tested on: FAB9
In short: as §1

GB4 = tested on: GB4
In short: as §1

HB3 = tested on: HB3
In short: as §1

ICS = tested on: ICS
In short: as §1
Potency is the fitted concentration of half-maximal effect.

Structure (SMILES)	Potency (DFO2036)	Potency (DIV14)	Potency (DIV17)	Potency (DIV30)	Potency (Dd2)	Potency (ECU)	Potency (FAB9)	Potency (GB4)	Potency (HB3)	Potency (ICS)
NS(=O)(=O)c1ccc(Cl)c(S(N)(=O)=O)c1	inactive	inactive	inactive	inactive	inactive	inactive	inactive	inactive	inactive	inactive
CCC1Nc2cc(Cl)c(S(N)(=O)=O)cc2S(=O)(=O)N1 (centres undefined)	inactive	inactive	inactive	inactive	inactive	inactive	inactive	inactive	inactive	inactive
CCCCCCCCCCCCCC[N+](C)(C)Cc1ccccc1	7.94 µM (active)	4.78 µM (active)	4.78 µM (active)	6.75 µM (active)	10 µM (active)	7.08 µM (active)	5.62 µM (active)	4.26 µM (active)	8.91 µM (active)	2.51 µM (active)
COc1ccc(/C=N/NC(=O)c2ccncc2)cc1OC	inactive	inactive	inactive	inactive	inactive	inactive	inactive	inactive	inactive	inactive
Cc1nc(-c2ccc(Cl)cc2)oc1COC(C)(C)C(=O)O	inactive	inactive	inactive	inactive	inactive	inactive	inactive	inactive	inactive	inactive
O=C(NCCc1c[nH]c2ccccc12)c1cccnc1	inactive	inactive	inactive	inactive	inactive	inactive	inactive	inactive	inactive	inactive
Nc1nc(-c2ccccc2)c(Br)c(=O)[nH]1	inactive	inactive	inactive	inactive	inactive	inactive	inactive	inactive	inactive	inactive
c1ccc(CC2=NCCN2)cc1	inactive	inactive	inactive	inactive	inactive	inactive	inactive	inactive	inactive	inactive
O=C(O)P(=O)(O)O	inactive	inactive	inactive	inactive	inactive	inactive	inactive	inactive	inactive	inactive
CCCCN=C(N)N=C(N)N	inactive	inactive	inactive	inactive	inactive	inactive	inactive	inactive	inactive	inactive
CC[C@H](c1ccc(O)cc1)[C@@H](CC)c1ccc(O)cc1	inactive	inactive	inactive	inactive	inactive	inactive	inactive	inactive	inactive	inactive
OC1C(O)C(O)C(O)C(O)C1O (centres undefined)	inactive	inactive	inactive	inactive	inactive	inactive	inactive	inactive	inactive	inactive
CCc1oc2ccccc2c1C(=O)c1cc(I)c(O)c(I)c1	inactive	inactive	inactive	inactive	inactive	inactive	inactive	inactive	inactive	inactive
O=C(O)CCC(=O)Nc1ccc(S(=O)(=O)Nc2nccs2)cc1	inactive	inactive	inactive	inactive	inactive	inactive	inactive	inactive	inactive	inactive
CCOc1ccc(NC(C)=O)cc1	inactive	inactive	inactive	inactive	inactive	inactive	inactive	inactive	inactive	inactive
O=C(O)Cc1csc(-c2ccc(Cl)cc2)n1	inactive	inactive	inactive	inactive	inactive	inactive	inactive	inactive	inactive	inactive
COc1cc(C(=O)N2CCCCCCC2)cc(OC)c1OC	inactive	inactive	inactive	inactive	inactive	inactive	inactive	inactive	inactive	inactive
Cc1ccc(S(=O)(=O)NC(=O)NC2CCCC2)cc1	inactive	inactive	inactive	inactive	inactive	inactive	inactive	inactive	inactive	inactive
CCCc1ncc(C[n+]2ccccc2C)c(N)n1	inactive	inactive	inactive	inactive	inactive	inactive	inactive	inactive	inactive	inactive
OCc1ccccn1	inactive	inactive	inactive	inactive	inactive	inactive	inactive	inactive	inactive	inactive
CCOc1ccccc1C(N)=O	inactive	inactive	inactive	inactive	inactive	inactive	inactive	inactive	inactive	inactive
CCc1oc2ccccc2c1C(=O)c1cc(Br)c(O)c(Br)c1	inactive	inactive	inactive	inactive	inactive	inactive	inactive	inactive	inactive	inactive
CCOC(=O)c1c(N)sc2c1CCN(Cc1ccccc1)C2	7.08 µM (active)	2.69 µM (active)	7.57 µM (active)	13.5 µM (active)	7.94 µM (active)	7.08 µM (active)	4.47 µM (active)	4.26 µM (active)	3.55 µM (active)	5.01 µM (active)

Structure (SMILES)	Potency (DFO2036)	Potency (DIV14)	Potency (DIV17)	Potency (DIV30)	Potency (Dd2)	Potency (ECU)	Potency (FAB9)	Potency (GB4)	Potency (HB3)	Potency (ICS)
Cc1c[nH]c2ccccc12	inactive	inactive	inactive	inactive	inactive	inactive	inactive	inactive	inactive	inactive
Cc1cccc(C)c1NC(=O)c1ccccc1C(=O)O	inactive	inactive	inactive	inactive	inactive	inactive	inactive	inactive	inactive	inactive
O=C(Nc1ncc([N+](=O)[O-])s1)c1cccs1	inactive	inactive	inactive	inactive	inactive	inactive	inactive	inactive	inactive	inactive
CC(=O)NC(=O)c1ccccc1O	inactive	inactive	inactive	inactive	inactive	inactive	inactive	inactive	inactive	inactive
CCOC(=O)[C@H](CCc1ccccc1)N[C@@H](C)C(=O)N1[C@H](C(=O)O)C[C@H]2CCCC[C@@H]21	inactive	inactive	inactive	inactive	inactive	inactive	inactive	inactive	inactive	inactive
O=C1C(CCS(=O)c2ccccc2)C(=O)N(c2ccccc2)N1c1ccccc1 (centres undefined)	inactive	inactive	inactive	inactive	inactive	inactive	inactive	inactive	inactive	inactive
CC(C)Cc1ccc(CC(=O)O)cc1	inactive	inactive	inactive	inactive	inactive	inactive	inactive	inactive	inactive	inactive
NC(=O)c1ccccc1O	inactive	inactive	inactive	inactive	inactive	inactive	inactive	inactive	inactive	inactive
CCCCCCCCOc1ccc(C(=O)c2ccccc2)c(O)c1	inactive	inactive	inactive	inactive	inactive	inactive	inactive	inactive	inactive	inactive
Oc1ccccc1C=NCc1ccccc1	inactive	inactive	inactive	inactive	inactive	inactive	inactive	inactive	inactive	inactive
CC(=O)Nc1ccc(S(=O)(=O)Nc2ccc([N+](=O)[O-])cc2)cc1	inactive	inactive	inactive		inactive	inactive	inactive	inactive	inactive	inactive
CC(=O)Nc1ccc(OCC(O)CNC(C)C)cc1 (centres undefined)	inactive	inactive	inactive	inactive	inactive	inactive	inactive	inactive	inactive	inactive
CC(=O)Oc1ccc(C)cc1	inactive	inactive	inactive	inactive	inactive	inactive	inactive	inactive	inactive	inactive
CCCCCN=C(N)N/N=C/c1c[nH]c2ccc(OC)cc12	5.01 µM (active)	2.69 µM (active)	1.51 µM (active)	12 µM (active)	3.16 µM (active)	8.91 µM (active)		5.36 µM (active)	3.16 µM (active)	1.26 µM (active)
N/C(=N\N=C\c1ccc(Cl)cc1)N/N=C/c1ccc(Cl)cc1	3.16 µM (active)	inactive	inactive	inactive						2.24 µM (active)
C#C[C@]1(O)CC[C@H]2[C@@H]3CCC4=Cc5oncc5C[C@]4(C)[C@H]3CC[C@@]21C	inactive	inactive	inactive	inactive	inactive	inactive	inactive	inactive	inactive	inactive
O=C(O)CCNC(=O)c1ccccc1	inactive	inactive	inactive	inactive	inactive	inactive	inactive	inactive	inactive	inactive
CN(C)CCC[C@@]1(c2ccc(F)cc2)OCc2cc(C#N)ccc21	inactive	inactive	inactive	inactive		inactive	inactive	inactive	inactive	inactive
COc1ccc(CCN(C)CCCN2CCc3cc(OC)c(OC)cc3CC2=O)cc1OC	inactive	inactive	inactive	inactive		inactive	inactive	inactive	inactive	
COc1cc(N)c(Cl)cc1C(=O)NC1CCN(Cc2ccccc2)CC1	inactive	inactive	inactive		inactive	inactive	inactive		inactive	inactive
CCCCc1cc2ccccc2c(OCCN(C)C)n1	inactive	inactive	inactive	inactive		inactive	inactive		inactive	
O=C(Nc1cccc(C2=NCCN2)c1)Nc1cccc(C2=NCCN2)c1	1.78 µM (active)	3.01 µM (active)	4.26 µM (active)	13.5 µM (active)	0.891 µM (active)	3.16 µM (active)		3.79 µM (active)	10 µM (active)	2.24 µM (active)
CC(=O)NO	inactive	inactive	inactive	inactive	inactive	inactive	inactive	inactive	inactive	inactive
